In all, about 52,000 compounds went through this assay and about 4,300 (8.3%) were called active. This is one part of a sample in which actives are shown more often than they occur. A number with no mark means an inactive call. Rule as the data show it: active = survival mostly below about 52% (no sharp cut-off); inactive = mostly above about 56%.
tested on: DeltatarO mutant; assay: S. aureus survival, RN4220 and DeltatarO strains – OD600, teichoic acid synthesis inhibitors, primary screen (AID 463173); details: S. aureus RN4220 wild type/DeltatarO growth, OD600, 18 h, stronger effect = lower value, screened at 18.75 µg/mL (by protocol)

Row | SMILES | survival
1 | CCOc1ccc2oc(=O)cc(CN3CCN(C(=O)c4ccc(F)cc4)CC3)c2c1 | 31% (active)
2 | CC1=C(c2ccc(C)cc2)S(=O)(=O)NC1=NCCCN1CCN(c2ccccc2F)CC1 | 74%
3 | CCOC(=O)c1cnc2ccc(Cl)cc2c1Nc1ccc(N2CCOCC2)cc1 | 0% (active)
4 | CCC(=O)N1CCc2cc(CNC(=O)Nc3cc(C)ccc3C)ccc21 | 84%
5 | CCOc1ccccc1NC(=O)c1c(NCc2ccc(C)o2)sc2c1CCCCC2 | 95%
6 | Cc1ccc(C)c(NC(=O)CCn2cnnn2)c1 | 148%
7 | CCOc1ccc(C(=O)Nc2c(C(=O)c3ccccc3)oc3ccccc23)cc1 | 72%
8 | CSc1ccc(C2c3c(oc4ccc(F)cc4c3=O)C(=O)N2c2ccc(C)cn2)cc1 (centres undefined) | 81%
9 | Cc1ccccc1N1CCN(S(=O)(=O)c2nnc(NC(=O)c3ccc(Cl)cc3)s2)CC1 | 43% (active)
10 | Cc1ccc(C)c(NC(=O)Cn2c(=O)n(CCC(=O)NCc3ccc4c(c3)OCO4)c(=O)c3ccccc32)c1 | 104%
11 | COC(=O)c1ccccc1NC(=O)Cn1nc(C(F)(F)F)c2c1CCCC2 | 5% (active)
12 | Cc1ccc(NC(=O)CSc2ncc3c(n2)-c2ccc(Cl)cc2N(C)S3(=O)=O)cc1F | 69%
13 | Cc1ccc(-c2nc3ccccc3[nH]2)cc1NC(=O)COc1ccccc1[N+](=O)[O-] | 60%
14 | O=C(O)CNCc1nc2ccccc2[nH]1 | 95%
15 | CN1CCN(S(=O)(=O)c2cccc(S(=O)(=O)c3ccc(Cl)c(Cl)c3)c2)CC1 | 102%
16 | COc1ccc(-c2nc3ccccc3o2)cc1NC(=O)c1ccc(N2CCC(C)CC2)c([N+](=O)[O-])c1 | 66%
17 | Cc1ccc(CNc2oc(-c3ccc(COc4ccc(C)cc4)o3)nc2C#N)cc1 | 65%
18 | COc1ccc(OC)c(NC(=O)C2CCN(S(=O)(=O)c3ccc4c(c3)CC(C)N4C(C)=O)CC2)c1 (centres undefined) | 75%
19 | CCOC(=O)c1cccc(NC(=O)Nc2ccc3c(c2)N(C)C(=O)c2ccccc2S3)c1 | 92%
20 | CCC(C)NC(=O)c1cn(CC)c2ccc(S(=O)(=O)N3CCCCC3)cc2c1=O (centres undefined) | 84%
21 | COc1ccc(N2CC(NC(=O)c3cccs3)CC2=O)cc1 (centres undefined) | 89%
22 | Cc1cc2oc(=O)c(CC(=O)O)c(C)c2c2occ(-c3ccccc3)c12 | 53%
23 | CC1CCN(c2nc(N3CCCCC3)nc(N3CCCCC3)n2)CC1 | 62%
24 | Cc1ccc(-n2ncc3c(NCc4ccccc4)ncnc32)cc1Cl | -4% (active)

Row | SMILES | survival
25 | CCCCOc1ccc(C(=O)Nc2ccc3c(c2)CCCN3C(=O)c2cccs2)cc1 | 83%
26 | Cc1nnsc1C(=O)Oc1ccc(C(C)C)cc1 | 89%
27 | Cc1ccc2nc(COc3ccccc3NC(=O)c3ccccc3F)cc(=O)n2c1 | 85%
28 | Cc1ccc(NC(=O)CN(Cc2ccccc2)S(=O)(=O)c2ccc3nc(C)sc3c2)c(C)c1 | 83%
29 | COc1ccc(CCNC(=O)CCCn2c(SCC(N)=O)nc3cc4c(cc3c2=O)OCO4)cc1OC | 72%
30 | Cc1cccc(N2CCN(CCNC(=O)Nc3ccc(Cl)cc3)CC2)c1C | 66%
31 | O=C(NCCc1ccc(Cl)cc1)c1cnc2sc(N3CCOCC3)nn2c1=O | 77%
32 | O=C(CCCn1c(=O)c2cccn2c2ccccc21)Nc1cccc(Cl)c1 | 41% (active)
33 | Cc1ccc(-c2nc3cc(C(C)C)ccc3o2)cc1NC(=O)c1cc([N+](=O)[O-])ccc1N1CCOCC1 | 62%
34 | COc1ccc(-c2ccnc3c(-c4ccc(F)cc4)c(C)nn23)cc1OC | 88%
35 | Cc1cccc(N2CCN(C(=O)c3cnn(-c4cccc(Cl)c4C)c3C3CCNCC3)CC2)c1C | 80%
36 | Cc1ccc2c(c1)-c1c(cnn1CC(=O)N1CCN(c3ccccc3F)CC1)CO2 | 73%
37 | COc1cccc(NC(=O)Cn2c(=O)n(-c3ccc(C)cc3)c(=O)c3ccc(C(=O)NCc4ccco4)cc32)c1 | 80%
38 | Cc1cc(=O)n(CC(=O)Nc2cccc([N+](=O)[O-])c2)c(-n2nc(C)cc2C)n1 | 95%
39 | Cc1ccc(C=C2C(=O)N(C)C(=O)N(C)C2=O)cc1 | 82%
40 | COc1cc(Cn2c(=O)sc3ccccc32)ccc1OC(C)C | 40% (active)
41 | Cc1ccc(S(=O)(=O)c2nc(-c3cccs3)oc2N2CCCCC2)cc1 | 39% (active)
42 | Cc1ccc(CN2c3ccccc3-c3nc(SCC(=O)NCc4ccccc4)ncc3S2(=O)=O)cc1 | 17% (active)
43 | Cc1cccc(N2CCN(C(=O)c3ccc(CS(=O)c4cccc(Cl)c4)o3)CC2)c1C (centres undefined) | 51% (active)
44 | Cc1ccc(CNC(C)c2ccccc2)s1 (centres undefined) | 75%
45 | Cc1cccc(NC(=O)Cn2c(=O)ccc3cc(S(=O)(=O)N4CCCC4)ccc32)c1C | 105%
46 | Cc1ccc(C)c(-c2ccc(=O)n(Cc3ccc(F)cc3Cl)n2)c1 | 32% (active)
47 | CCOC(=O)C1CCN(c2nc3ccccc3nc2Cl)CC1 | -24% (active)
48 | Cc1ccc(CCNC(=O)C2CC(=O)N(CCc3ccc(C)cc3)C2)cc1 (centres undefined) | 101%

Row | SMILES | survival
49 | CCN(CC)S(=O)(=O)c1ccc2c(c1)N(CC(=O)NCCc1ccccc1)C(=O)CO2 | 76%
50 | Cc1ccccc1NC(=O)CCn1nc(-c2ccc(Cl)cc2)c2ccccc2c1=O | 95%
51 | O=C(Cc1ccccc1)Nc1cc(-c2nc3cc(Cl)ccc3o2)ccc1Cl | 68%
52 | COc1cc(NC(=O)Cn2cc(C(=O)c3ccc(F)cc3)c(=O)c3ccc(C)nc32)cc(OC)c1 | 74%
53 | Cn1c2c(c(=O)n(C)c1=O)C(c1ccccc1[N+](=O)[O-])CC(=O)N2 (centres undefined) | 93%
54 | CN(C(=O)CSc1nc2ccc(NC(=O)CCc3ccccc3)cc2s1)c1ccccc1 | 73%
55 | CC1Oc2ccccc2N(CC(=O)NCc2ccccc2)C1=O (centres undefined) | 92%
56 | CCOc1ccc(S(=O)(=O)NCCc2sc(-c3ccc(C)cc3)nc2C)cc1 | 102%
57 | Cc1ccc(C(=O)Nc2ccccc2)cc1S(=O)(=O)Nc1ccc(Br)cc1 | 6% (active)
58 | O=C(c1ccco1)N1CCN(c2c3c(nc4cc(-c5cccc(F)c5)nn24)CCCC3)CC1 | 70%
59 | COc1ccc(Br)c2c1-c1nc(NC(=O)c3cccc(C)c3)sc1C2 | 44%
60 | CCc1ccc(S(=O)(=O)Nc2cc(-c3cn4ccccc4n3)ccc2C)cc1 | 74%
61 | COc1ccc(-c2cc(C)no2)cc1S(=O)(=O)N1CCN(c2ccc(C(C)=O)cc2)CC1 | 91%
62 | Cc1ccc2nc(N3CCN(c4cccc(C)c4C)CC3)c3nnnn3c2c1 | 81%
63 | CCc1cc(=O)oc2c(C)c3c(cc12)CN(CCc1ccccc1)CO3 | 71%
64 | CCCCn1c(CNC(=O)C23CC4CC(CC(C4)C2)C3)nnc1SCC(=O)Nc1ccc(C)cc1 | 36% (active)
65 | Cc1ccc(CCNC(=O)c2ccc3c(c2)N(Cc2ccccc2F)C(=O)c2ccccc2S3=O)cc1 (centres undefined) | 69%
66 | Cc1noc(-c2ccccc2OCC(=O)Nc2cccc([N+](=O)[O-])c2)n1 | 60%
67 | Cc1c(CNC2CCCCCC2)c(C(=O)O)c(C)n1Cc1ccc(F)cc1Cl | 80%
68 | COc1ccc(C(=O)Nc2ccc(N3CCN(c4ccccc4)CC3)c(C(=O)O)c2)cc1 | 94%
69 | CCc1nnc(NC(=O)c2cc(=O)c3cc(C)ccc3o2)s1 | 79%
70 | CCN(c1ccc(Cl)cc1)S(=O)(=O)c1nnc(NC(=O)c2ccco2)s1 | 67%
71 | CN(C)c1ccc(C(CNS(=O)(=O)c2ccc(Cl)cc2)N2CCCC2)cc1 (centres undefined) | 0% (active)
72 | COc1cccc(NC(=O)C2CCCN(c3nnc(-n4c(C)ccc4C)s3)C2)c1 (centres undefined) | 79%

Row | SMILES | survival
73 | Cc1ccc(CNC(=O)c2sc3nc(C)cc(C)c3c2-n2cccc2)cc1 | 90%
74 | NC(=O)NC(=O)c1nc2nonc2[nH]c1=O | 91%
75 | COC(=O)c1c(NC(=O)CS(=O)(=O)c2ccc(C)cc2)sc2c1CCCCC2 | 76%
76 | CCOc1ccc(NC(=O)c2ccc(-c3ccccc3)s2)cc1 | 86%
77 | O=C(NCCO)C(=O)Nc1c2c(nn1-c1ccc(F)cc1)CSC2 | 82%
78 | COc1cc(C)ccc1OCCSc1nnc(-c2ccc(C)cc2)o1 | 55%
79 | CCOC(=O)/C(C#N)=C/C1=C(N)CC(C)(C)OC1 | 95%
80 | COc1ccccc1NC(=O)CSC1=Nc2ccccc2C2=NC(CC(=O)NCCc3ccccc3)C(=O)N12 (centres undefined) | 85%
81 | CC(C)NC(=O)CN1CCN(c2ccc(F)cc2)CC1 | 87%
82 | CCOc1ccc(NC(=O)Cc2c[nH]c3ccccc23)cc1 | 80%
83 | Cc1ccc(C(C)C)c(OCCn2cc(C(=O)c3ccco3)c3ccccc32)c1 | 35% (active)
84 | Cc1ccc(NC(=O)Cn2cc(C(=O)C3CCCCC3)c3ccccc32)cc1 | 62%
85 | COc1ccc(Cl)cc1NC(=O)Cn1c(=O)n(Cc2nc(C)no2)c(=O)c2ccccc21 | 83%
86 | O=C(N/N=C/c1ccc(OC(=O)c2ccco2)cc1)c1ccccn1 | 92%
87 | Cc1ccc(-c2c(C(=O)NCCc3ccc(Cl)cc3)oc(=O)c3ccccc23)cc1 | 51%
88 | CCCc1cc(=O)oc2c(C)c3c(cc12)CN(CCc1ccc(Cl)cc1)CO3 | 39% (active)
89 | COc1ccc(C(=O)NNc2ncnc3c2cnn3-c2ccc(C)c(Cl)c2)cc1 | 69%
90 | Cc1nnc(N(C)C(=O)CNC(=O)c2ccccc2)s1 | 75%
91 | Cc1cc(Nc2cccc(C(F)(F)F)c2)nc2ccc(NC(=O)c3cccc(Cl)c3)cc12 | 92%
92 | O=S(=O)(Nc1ccc(O)c(Sc2nc3ccccc3s2)c1)c1cc(Cl)ccc1Cl | -8% (active)
93 | COc1cccc(CNC(=O)CCC(=O)N2CC(C)Sc3ccccc32)c1 (centres undefined) | 51% (active)
94 | COc1ccc(C(=O)Oc2c(Sc3ccccc3)c(C)nn2-c2ccccc2)c(OC)c1 | 114%

Reference: PubChem BioAssay AID463173 (ICCB-Longwood Screening Facility, Harvard Medical School, 2010)
